Assay [1] in a line: NCI Yeast Anticancer Drug Screen. Data for the rad50 strain (AID 155).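 Further: 0% = growth of vehicle-only cultures of the same strain.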 To be noted: S. cerevisiae rad50 strain growth inhibition, hits give high values. The procedure, abridged:
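Growth of the mutant yeast was measured after compound exposure and referenced to vehicle-treated cultures.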

The nature of assay [2]: NCI Yeast Anticancer Drug Screen. Data for the mec2-1 strain (AID 157). To be noted: S. cerevisiae mec2-1 strain, hits give high values. The gist of the method: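 Readout is yeast growth inhibition, normalised to vehicle-treated controls, in the mec2-1 strain exposed to compound.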
Assay [3] is described as follows: NCI Yeast Anticancer Drug Screen. Data for the sgs1 mgt1 strain (AID 161).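 Further: 0% = growth of cultures given vehicle only.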 To be noted: S. cerevisiae sgs1 mgt1 strain, hits give high values. The gist of the method: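 Yeast cells carrying a defined DNA-repair defect were exposed to test compounds. Growth inhibition was measured relative to vehicle-treated controls.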
A short description of assay [4]: NCI Yeast Anticancer Drug Screen. Data for the cln2 rad14 strain (AID 165).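 Further: 0% = growth equal to vehicle treated cultures.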 To be noted: S. cerevisiae cln2 rad14 strain, hits give high values. The gist of the method: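 Relative to vehicle controls, growth inhibition of compound-treated cln2 rad14 yeast was recorded.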
Assay [5] can be described thus: NCI Yeast Anticancer Drug Screen. Data for the bub3 strain (AID 167). To be noted: S. cerevisiae bub3 mutant strain, hits give high values. The gist of the method: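 Whole-cell yeast assay. The mutant strain was incubated with compounds, and growth inhibition was determined by comparison with vehicle-treated cells.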
Assay [6] can be described thus: NCI Yeast Anticancer Drug Screen. Data for the mlh1 rad18 strain (AID 175). To be noted: S. cerevisiae mlh1 rad18 strain growth inhibition, hits give high values. The gist of the method: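 Test agents were incubated with a yeast strain of defined genotype (DNA damage repair defect). Inhibition of growth was derived by comparison with vehicle-exposed cultures.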
Setting [7] is: at 5.0 µM (retest, dose inferred, filed as 0.5).
[8] abbreviates: at 50.0 µM (retest, dose inferred, filed as 5.0).

These results are taken from PubChem BioAssay (NCI).

This is part of a sample that, as a whole, favours compounds with a hit. Of some 79,000 tested, about 15% had one in any assay. Values without a mark were called inactive. Active and inactive are the calls of the source. No stated cut-off is given here; in the data, active means growth inhibition above about 70%; inactive means the rest.

In the case of `CC(C)(C[NH-])C[NH-].[Cl][Pt+2]([Cl])([Cl])[Cl]`, the growth inhibition in assay [1] (setting [7]) is 78% (active); in assay [1] (setting [8]), 97% (active); in assay [1] (at 50.0 µM), 82.3% (active); in assay [2] (setting [7]), 93% (active); in assay [2] (setting [8]) it was 99% (active); in assay [2] (at 50.0 µM) it was 86.5% (active). Besides, the growth inhibition in assay [3] (setting [7]) was 95% (active); in assay [3] (setting [8]), 99% (active); in assay [3] (at 50.0 µM), 86.5% (active); in assay [4] (setting [7]), 79% (active); in assay [4] (setting [8]), 99% (active); in assay [4] (at 50.0 µM), 87.4% (active). Further, the growth inhibition in assay [5] (setting [7]) was 95% (active); in assay [5] (setting [8]), 99% (active); in assay [5] (at 50.0 µM), 82.5% (active); in assay [6] (setting [7]), 90% (active); in assay [6] (setting [8]), 97% (active); in assay [6] (at 50.0 µM), 57.5%.
`CN(C)CCCC(=O)OCC[N+](C)(C)C`: the growth inhibition in assay [1] (setting [7]) is -2%; in assay [1] (setting [8]), 4%; in assay [1] (at 50.0 µM), -39.2%; in assay [2] (setting [7]), -4%; in assay [2] (setting [8]), 6%; in assay [2] (at 50.0 µM) it was -8.5%. The growth inhibition was -4% in assay [3] (setting [7]); -2% in assay [3] (setting [8]); -11.2% in assay [3] (at 50.0 µM); -14% in assay [4] (setting [7]); -3% in assay [4] (setting [8]); 64.3% in assay [4] (at 50.0 µM). The growth inhibition is -1% in assay [5] (setting [7]); 5% in assay [5] (setting [8]); 14.2% in assay [5] (at 50.0 µM); -4% in assay [6] (setting [7]); 5% in assay [6] (setting [8]); -12.5% in assay [6] (at 50.0 µM).
In the case of `Cc1cccc(O)c(=O)c1`, the growth inhibition is 12% in assay [1] (setting [7]); 98% (active) in assay [1] (setting [8]); 99.3% (active) in assay [1] (at 50.0 µM); -5% in assay [2] (setting [7]); 99% (active) in assay [2] (setting [8]); 99.5% (active) in assay [2] (at 50.0 µM). Moreover, the growth inhibition in assay [3] (setting [7]) is 2%; in assay [3] (setting [8]) it was 98% (active); in assay [3] (at 50.0 µM), 99.5% (active); in assay [4] (setting [7]) it was 8%; in assay [4] (setting [8]) it was 95% (active); in assay [4] (at 50.0 µM), 99.5% (active). Also, the growth inhibition in assay [5] (setting [7]) was 9%; in assay [5] (setting [8]), 98% (active); in assay [5] (at 50.0 µM), 99.4% (active); in assay [6] (setting [7]), 9%; in assay [6] (setting [8]) it was 96% (active); in assay [6] (at 50.0 µM), 99.5% (active).
With `CCC(C)COC(=O)c1ccc([N+](=O)[O-])cc1` (stereo not given), the growth inhibition in assay [1] (setting [7]) was -4%; in assay [1] (setting [8]) it was 10%; in assay [1] (at 50.0 µM), 50%; in assay [2] (setting [7]), -4%; in assay [2] (setting [8]) it was 2%; in assay [2] (at 50.0 µM), 16.4%. In addition, the growth inhibition in assay [3] (setting [7]) was -1%; in assay [3] (setting [8]), 7%; in assay [3] (at 50.0 µM), 72.8% (active); in assay [4] (setting [7]), -3%; in assay [4] (setting [8]), -9%; in assay [4] (at 50.0 µM), -2.15%. Moreover, the growth inhibition in assay [5] (setting [7]) was -6%; in assay [5] (setting [8]), -6%; in assay [5] (at 50.0 µM), 80.2% (active); in assay [6] (setting [7]), -4%; in assay [6] (setting [8]) it was 5%; in assay [6] (at 50.0 µM) it was 89.3% (active).
As for `ON1CCc2c([nH]c3ccccc23)C1c1ccc(Cl)cc1` (stereo not given), the growth inhibition in assay [1] (setting [7]) was -8%; in assay [1] (setting [8]), 93% (active); in assay [1] (at 50.0 µM), 54.5%; in assay [2] (setting [7]) it was -9%; in assay [2] (setting [8]) it was 91% (active); in assay [2] (at 50.0 µM), 34.4%. Moreover, the growth inhibition is 1% in assay [3] (setting [7]); 98% (active) in assay [3] (setting [8]); 85.4% (active) in assay [3] (at 50.0 µM); -8% in assay [4] (setting [7]); 88% (active) in assay [4] (setting [8]); 55.7% in assay [4] (at 50.0 µM). Further, the growth inhibition is -6% in assay [5] (setting [7]); 96% (active) in assay [5] (setting [8]); 40.1% in assay [5] (at 50.0 µM); -2% in assay [6] (setting [7]); 96% (active) in assay [6] (setting [8]); 79.2% (active) in assay [6] (at 50.0 µM).
